From PubChem BioAssay AID588855 (National Center for Advancing Translational Sciences (NCATS), 2011) come the findings set out here.

SMILES strings stand for the structures. Out of some 410,000 compounds screened, about 5,000 (1.2%) were called active. Not shown: some 13% with an inconclusive outcome. The call rests on the fitted dose curve; in most records, active means well fitted inhibition curve with a large enough effect; inconclusive means small, poorly fitted or top-dose-only effect; inactive means no such curve, though single readings can be large or run the other way. What follows is part of a selection rich in actives, with near analogues and random picks from the rest. A call without a number means that no potency is given here.
Potency means the concentration at half of the fitted maximal effect.

The nature of this assay: qHTS for Inhibitors of TGF-b. Further: nearly all actives have a fitted effect of over 65% in size. The note with it: HepG2 CAGA-GFP TGF-b/SMAD3 reporter, GFP fluorescence, 18 h, TGF-beta stimulated, 500 pg/mL final; series mostly up to 46.1 µM. An excerpt:
TGF-b is a main component in the TGF-b signaling pathway which plays diverse roles in cellular and development pathways. TGF-b is the mediated by the transcription factors Smads. Although the Smad-dependent pathway is the primary canonical TGF-b signaling node, TGF-b1 can also activate alternative signaling pathways, including those involving MAPK (ERK, JNK and p38). This interaction may mediate or enhance Smad-dependent responses, or can exert Smad-independent effects. The complexity of this signaling cascade allows the TGF-b superfamily to perform unique, overlapping or redundant functions. We believe that targeting the TGF-beta pathway at the Smad-transcription factor level may eliminate the consequences of disrupting the entire pathway and offer specificity without affecting other signaling pathways. Smad3 is the primary transducer of TGF-b's signals and Smad3 regulates many functions attributed to TGF-b signaling. We hypothesize that Smad3 inhibitors will selectively eliminate Smad3-specific TGF-beta signals without undesired off-target effects. We aim to identify Smad3-small molecule antagonists using a quantitative high throughput screening (qHTS) approach.
A high-throughput assay was developed to screen the NIH Molecular Libraries Small Molecule Repository (MLSMR). This is a cell based assay, where TGF-b is tagged with GFP. A counterscreen is run that looks at cytotoxicity (please see summary AID).
MH087449NIH Chemical Genomics Center [NCGC]
NIH Molecular Libraries Probe Centers Network [MLPCN]
Assay Submitter (PI): Sushil Rane, National Institute of […]
Suspensions of trypsinized HEPG2 CAGA-GFP cells were dispensed into white, tissue culture-treated, solid 1536-well plates at 5uL/well (1000 cells/well final concentration) in DMEM medium supplemented with 1% FBS. Plates were incubated at 37 degrees C for 2 hours, after which 23 nL of compounds or DMSO were delivered to each well using a pin tool. One uL of recombinant TGF-beta in DMEM (1% FBS) was then dispensed (500 pg/mL final concentration), and plates were incubated at 37 degrees C for 18 hours. The plates were measured on an Acumen eX3 Explorer plate reader for GFP fluorescence (ex488/em500-530). GFP values were calculated by determining the mean GFP fluorescence of individual cells, and compiling these values for each well to determine a total well GFP signal. The %Activity was determined from the corrected fluorescence values. A titration of the known TGF-B inhibitor SB431542 was included to monitor plate performance, while unstimulated HEPG2 (-TGF-B) control wells were used to normalize %Activity of identified inhibitors; unstimulated wells corresponded to 100%Activity (full inhibition), while stimulated cell controls (+DMSO) were used to normalize 0%Activity (no inhibition).
Concentration-response curves were fitted to the signals arising from the resulting fluorescence. The concentration-effect curves were then classified based on curve quality (r2), response magnitude and degree of measured activity, and compounds were subsequently categorized based on their curve class.
For orientation: In qHTS, concentration-response curves come from the screen itself.
For the molecule `CC12CCC(O)CC1CCC1C2CCC2(C)C(C(=O)CC(O)C(F)(F)F)CCC12` (centres undefined), the Potency result was “inactive”. The entry for `C[C@]12CCC3C(CC[C@H]4C[C@@H](O)CC[C@]34C)C1CC[C@@H]2O` (some centres undefined) is “inactive”; for `C[C@]12CC[C@H](O)C[C@H]1CC[C@@H]1C2CC[C@]2(C)[C@@H](C3=CC(=O)OC3)[C@@H](O)C[C@]12O` (some centres undefined) it is 11.2 µM (active); for `O=C(Cc1ccccc1)N1CCN(C2CCCCCC2)CC1` it is “inactive”. Turning to `O=C(NCC1=C(c2ccc3ccccc3c2)C[C@@H]2CC[C@H]1N2Cc1ccco1)c1cccs1`, the Potency entry was “inactive”.

In the case of `CCC(C)(O)C(=O)OC1C(=O)OC2CC3C(C)=CC(=O)C(O)C3(C)C3C4(O)OCC23C1C(C)C4O` (centres undefined), the Potency is 0.355 µM (active).

As for `COc1ccc(C2NCc3ccc4c(c3-n3cccc32)OCO4)cc1OC` (centres undefined), the Potency entry was “inactive”. In the case of `Cc1ccc(OC(=O)N(C)C[C@@H]2OCc3cnnn3CCCC(=O)N([C@H](C)CO)C[C@@H]2C)cc1`, the Potency result was “inactive”. Consider `CN(C)/C=C(\C=[N+](C)C)c1[nH]ncc1[N+](=O)[O-]`, for which the Potency entry was “inactive”.

For `O=c1c2ccccc2[nH]c(=S)n1-c1cccc(Cl)c1`, the Potency result is “inactive”. The entry for `CNC(=O)N(C)c1nnc(C(C)(C)C)s1` is “inactive”; for `Cc1nc2ccccc2c(=O)n1-c1ccc(Cl)cc1Cl` it is “inactive”; for `O=Cc1cn(Cc2ccc(F)cc2Cl)c2ccccc12` it is 8.91 µM (active). On to `O=P1(Oc2ccccc2)CC(O)C(O)C(COCc2ccccc2)O1` (centres undefined), for which the Potency entry was “inactive”.

Take `Cc1ccccc1NC(=O)COC(=O)c1cc(C)n(C2CC2)c1C`: the Potency result is “inactive”. Under `CO[C@H]1[C@@H](O)[C@@H](C)O[C@H](O[C@H]2[C@H](Oc3cccc4c(O)c5c(=O)oc6ccc(C)c7c(=O)oc(c34)c5c67)O[C@H](C)[C@H](O)[C@@H]2O)[C@@H]1O` stands “inactive”; under `CC1(C)Cc2c(C#N)c(N3CCNCC3)nc(-c3ccco3)c2CS1`, “inactive”; under `CCCCCCCCCCCCn1ccc(=N)cc1`, 10 µM (active). The entry for `CN(C)C(=O)Oc1ccc(NC(=O)N2CCOCC2)cc1` is “inactive”. The entry for `CN(C)CCN(CC1CCCN(Cc2ccccc2F)C1)C(=O)Cc1ccc(F)c(F)c1` (centres undefined) is “inactive”.

`Cc1nc2ccccn2c1P(=S)(N1CCCCC1)N1CCCCC1`: the Potency result is “inactive”. With `O=C(COC(=O)Cc1ccccc1)Nc1ccc(F)cc1`, the Potency result was “inactive”. Regarding `c1cc2c(c(NC3=NCCCS3)c1)CCCC2`, the Potency result was “inactive”. Consider `COc1ccc(C2C=C(C)Oc3c2c(=O)oc2ccccc32)cc1OC` (centres undefined), for which the Potency entry is “inactive”. In the case of `Cc1cccc(-n2c(O)c(C=NC34CN5CN(CN(C5)C3)C4)c(=O)[nH]c2=O)c1`, the Potency entry was “inactive”. The entry for `CCOC(=O)c1cccc(C2=C(CNC(=O)c3ccncc3)[C@H]3CC[C@@H](C2)N3Cc2ccccc2)c1` is “inactive”. The entry for `CSCCC(c1nnnn1C(C)(C)C)N1CCC(n2c(=O)[nH]c3ccccc32)CC1` (centres undefined) is “inactive”.

As for `N#Cc1c(Cl)c(Cl)c(Cl)c(C#N)c1Cl`, the Potency is 0.251 µM (active). `CCOc1cccc(=NC2CCCCC2)c2c(C)[nH]c(C)c12`: the Potency was 10 µM (active). Under `CCN(CC)C(=O)c1ccc(NC(=O)c2sccc2-c2ccccc2)cc1` stands “inactive”; under `CCCCC(=O)N/N=C/c1c(O)n(CC)c(=S)n(CC)c1=O`, 22.4 µM (active). Under `O=C(O)/C=C/c1ccc2c(c1)OCO2` stands “inactive”; under `CC1CCCCN1Cc1cccnc1` (centres undefined), “inactive”. The entry for `O=C(Oc1ccc2c(c1)CCC2)N1CCOCC1` is “inactive”; for `Cc1cccc(Cn2cccc(C(=O)Nc3ccc4c(c3)OCCO4)c2=O)c1` it is 10 µM (active); for `O=C1CC(=O)N(Cc2ccccc2)C(=O)N1CCCCCCN1C(=O)CC(=O)N(Cc2ccccc2)C1=O` it is “inactive”.

Consider `Cn1c(O)c(C=NCCCC(=O)O)c(=O)n(C)c1=O`, for which the Potency result is “inactive”.

In the case of `COc1cc(C2c3cc4c(cc3C(O)C3COC(=O)C23)OCO4)cc(OC)c1OC` (centres undefined), the Potency result was “inactive”. Under `O=C(O)c1cc[c]([Sb](=[O])([OH])[OH])cc1[N+](=O)[O-]` stands “inactive”; under `Cc1nnc(NC(=O)c2cccn(Cc3cccc(F)c3)c2=O)s1`, “inactive”; under `COc1ccc2c(c1)[C@]13CCCCC1C(C2)N(C)CC3` (some centres undefined), “inactive”. The entry for `CCOc1ccc(CNC(=O)c2cccc(Nc3nc4ccccc4n4nnnc34)c2)cc1OC` is “inactive”; for `CN(C(=O)c1cccc(NC(=O)Cc2cccc([N+](=O)[O-])c2)c1)C1CCCCC1` it is 20 µM (active). `CN(C)CC1Oc2ccccc2OC1(O)c1ccccc1` (centres undefined): the Potency was 2.82 µM (active). Consider `CC(=O)Nc1ccc(CC#N)cc1`, for which the Potency entry was “inactive”. In the case of `COc1ccccc1OC(=O)c1ccc(C)c(S(=O)(=O)N2CCOCC2)c1`, the Potency entry is “inactive”. With `CN1CCN(/N=C/c2c[nH]c3ccccc23)CC1`, the Potency entry was “inactive”. As to `O=C1C2CCN(CC2)C1(CO)CO`, the Potency entry is “inactive”. Under `COc1ccc(NC(=O)N2Cc3ccccc3-n3nncc3C2)cc1` stands “inactive”; under `CC(=O)c1ccc(OC(NC(=O)Cc2ccccc2)C(Cl)(Cl)Cl)cc1` (centres undefined), “inactive”; under `CCn1cc(CN2CCCC(C(=O)c3cccc(C(F)(F)F)c3)C2)cn1` (centres undefined), “inactive”. In the case of `COc1ccc2c(c1O)-c1cccc3c1[C@@H](C2)N(C)CC3`, the Potency entry is “inactive”. Under `C[C@H]1CN([C@@H](C)CO)C(=O)CCCn2nncc2CO[C@H]1CN(C)C(=O)Oc1cccc2ccccc12` stands “inactive”; under `O=c1c2ccccc2nc(/C=C/c2ccc(F)cc2)n1-c1ccccc1O`, 10 µM (active); under `CCOP(=S)(OCC)SCOC(=O)NCC(=O)OC`, “inactive”. Under `ClCCN(CCCl)c1ccc(C=Nc2ccc(/C=C/c3ccnc4ccccc34)cc2)cc1` stands “inactive”; under `Cc1ncoc1C(=O)NCC1=C(c2cccc3ccccc23)C[C@@H]2CC[C@H]1N2Cc1ccco1`, “inactive”; under `COC1C(O)C(C)OC(OC2CCC3(C=O)C(CCC4C3CCC3(C)C(C5=CC(=O)OC5)CCC43O)C2)C1O` (centres undefined), 0.355 µM (active). The entry for `CN(C)P(=S)(Nc1ccccc1)C(Cl)(Cl)Cl` (centres undefined) is “inactive”. Consider `O=C(N/N=C/c1c(O)n(Cc2ccccc2)c(=O)[nH]c1=O)c1ccccc1`, for which the Potency result was “inactive”.

Regarding `c1ccc(N2Cc3ccccc3-n3nncc3C2)nc1`, the Potency result was “inactive”. As to `COc1cc(C(c2c(O)c3ccccc3oc2=O)c2c(C)n(C)n(-c3ccccc3)c2=O)ccc1O` (centres undefined), the Potency result is “inactive”.

On to `O=c1c2ccccc2nc(CBr)n1-c1ccc(Cl)cc1`, for which the Potency result was “inactive”.

Regarding `CC[C@H]1CN2CCc3cc(OC)c(OC)cc3[C@@H]2C[C@@H]1C[C@H]1NCCc2cc(OC)c(OC)cc21`, the Potency was 0.0891 µM (active). Under `CC(=O)C1(O)CCC2C3CCC4=C(Cl)C(=O)CCC4(C)C3CCC21C` (centres undefined) stands “inactive”. The entry for `COc1c(O)ccc2c1-c1c3c(cc4c1C(C2)N(C)CC4)OCO3` (centres undefined) is “inactive”; for `OC(Cn1c2ccccc2c2ccccc21)C[n+]1ccccc1` (centres undefined) it is “inactive”.

As to `CC(=O)NCC1=C(c2ccc3ccccc3c2)C[C@@H]2CC[C@H]1N2Cc1ccco1`, the Potency result was “inactive”.

As for `CC(C)(C)c1ccc(CN2C(=O)CN=C(c3ccccc3)c3ccccc32)cc1`, the Potency is 11.2 µM (active). For `C[C@H]1CN([C@@H](C)CO)C(=O)CCCn2nncc2CO[C@H]1CN(C)C(=O)Oc1ccccc1`, the Potency result was “inactive”. Under `COC(=O)C1=C(c2cc3ccccc3s2)C[C@@H]2CC[C@H]1N2C(=O)NCCO` stands “inactive”; under `Cc1ccc(Oc2cnn(-c3ccccc3)c(=O)c2Br)cc1`, “inactive”; under `Cn1cc(/C=C/c2nc3ccccc3c(=O)n2-c2ccccc2)c2ccccc21`, “inactive”. The entry for `CNC(=S)N/N=C1\C2CN3CCN(C2)CC1(c1ccccc1)C3` is “inactive”; for `CCOC(=O)CNC(=O)N1Cc2cc(N3CCCCC3)ccc2-n2nncc2C1` it is “inactive”; for `CC(=O)OC1C2(CC3N4C(=O)C5(CO)SSC4(CC31O)C(=O)N5C)OC(C)C(C)(C)C2=O` (centres undefined) it is 0.794 µM (active). Under `CC(C)CN1Cc2cc(N3CCCCC3)ccc2-n2nncc2C1` stands “inactive”; under `CC1=C(C(=O)Nc2ccccc2)S(=O)(=O)CCO1`, “inactive”; under `COc1ccc2cc1Oc1ccc(cc1)C[C@H]1c3cc(c(OC)cc3CCN1C)Oc1c(O)c(OC)cc3c1[C@H](C2)N(C)CC3`, 7.94 µM (active).

With `CCOC(=O)C(O)(c1ccc(N=Cc2ccccc2O)c(C)c1)C(F)(F)F` (centres undefined), the Potency entry is “inactive”.

In the case of `CCC1(CC(C)c2ccccc2)C(=O)NC(=O)NC1=O` (centres undefined), the Potency result was “inactive”. The entry for `O=c1[nH]c(CN2CC=C(c3ccccc3)CC2)nc2scc(-c3cccs3)c12` is “inactive”; for `COc1ccc2c(c1)NP(=S)(c1ccccc1)N2` (centres undefined) it is “inactive”; for `COC(=O)C1=C(c2ccc(OCc3ccccc3)cc2)C[C@@H]2CC[C@H]1N2C(=O)NCc1cccc(F)c1` it is “inactive”.
